# Reference: PubChem BioAssay (EPA / NIEHS)
# Results filed as inconclusive are left out. The source made the active and inactive calls. Rule for the calls: active = hit-call score of the fitted dose curve at least 0.9, where 1 is the maximum; inconclusive = response in the unintended direction; inactive = score below 0.9.
# Test: ACEA_ER_AUC_viability: ACEA Biosciences xCELLigence Real-Time Cell Analysis on Estrogen Receptor Agonism for Viability (AID 2283782);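 note: continuous compound exposure with impedance area under curve over 80 h; hit means loss of impedance signal meaning reduced cell growth or viability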
# In short: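 T-47D; phenol red-free RPMI1640 + 10% CS-FBS; 8 conc., 1:4 serial, max 100 uM final, ≤0.5% DMSO; n = 2; continuous exposure; impedance monitored to 80 h post-dose; AUC vs DMSO.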
SMILES,AC50,outcome
Cc1cccc(C)c1C,26.4 µM (active),–
Cc1ccc(S)cc1,–,inactive
C=C(C)C(=O)O,–,inactive
CCC(O)CO (stereo not drawn),26 µM (active),–
CC(C)[C@@H]1CC[C@@H](C)CC1=O,–,inactive
CC(=O)C(=O)O,78 µM (active),–
C=C[Si](OCC)(OCC)OCC,–,inactive
Nc1ccc(S(N)(=O)=O)cc1,–,inactive
CC(C)(C)C(=O)c1ccccc1,–,inactive
C=CCOc1nc(OCC=C)nc(OCC=C)n1,–,inactive
CCO[Si](CCCS)(OCC)OCC,–,inactive
CC(C)CCCCCCCOC(=O)c1ccc(C(=O)OCCCCCCCC(C)C)c(C(=O)OCCCCCCCC(C)C)c1,–,inactive
Cc1ccc(C=O)s1,50 µM (active),–
CC(=O)C=CC1=C(C)CCCC1(C)C,–,inactive
CN(C)CCCN,–,inactive
O=C(O)CCCCCCCCCCC(=O)O,37.7 µM (active),–
CC(C)(COC(=O)c1ccccc1)COC(=O)c1ccccc1,72.8 µM (active),–

SMILES,AC50,outcome
C=COCCOCCOCCOC=C,–,inactive
CCCCCOC(=O)CCC,–,inactive
C=C(C)[C@@H]1CCC2=CC(=O)C[C@@H](C)[C@]2(C)C1,80.7 µM (active),–
CCCCN,45.1 µM (active),–
CCCCCCCCCC=O,–,inactive
OCCOCCOCCOCCO,–,inactive
O=C1CCCCCCCCCCOCCCCO1,55.4 µM (active),–
Nc1ccc(F)c([N+](=O)[O-])c1,26.5 µM (active),–
CCCCOCCOCCOCCOCCO,–,inactive
Nc1cc([N+](=O)[O-])ccc1O,9.92 µM (active),–
C=CC(C)(O)CCC=C(C)CCC=C(C)C (stereo not drawn),67.1 µM (active),–
O=C=NC1CCC(CC2CCC(N=C=O)CC2)CC1 (stereo not drawn),28.5 µM (active),–
Fc1c(F)c(F)c(Br)c(F)c1F,–,inactive
Nc1cccc(S(=O)(=O)c2cccc(N)c2)c1,–,inactive
CC(C)=CCCC(C)=CCCC(C)=CCO,84.2 µM (active),–
O=C(O)c1ccc(C(=O)O)cc1,–,inactive
